Source: PubChem BioAssay AID2314 (National Center for Advancing Translational Sciences (NCATS), 2010)
The whole screen tested about 300,000 compounds, of which about 37,000 (12%) were called active. The list comes from a sample in which actives are over-represented; it also holds similar structures and randomly drawn compounds. A number with no mark means an inactive call. No stated cut-off is given here; in the data, active means max response mostly above about 13% (no sharp cut-off); inactive means mostly below about 14%.

Test: Cycloheximide Counterscreen for Small Molecule Inhibitors of Shiga Toxin; further: read at 38.3 µM for the half of the compounds with a filed dose; 0% is about no effect
Settings: cell reporter, cycloheximide protein synthesis inhibition counterscreen; hits give high values

Going from `Oc1ccc(-c2c(-c3ccccc3)nn3c(C(F)(F)F)cc(C(F)(F)F)nc23)cc1` to `Cn1nc(-c2ccccc2)c2cc([N+](=O)[O-])ccc21`, the max response rises from -7.49% to 1.38%.

First: Cc1ccc2c(c1)N(CC(=O)N1CCC(O)CC1)C(=O)CO2
Second: CSCC[C@H](NC(=O)N1CCn2c1nc1ccccc12)C(=O)NC1CCCCC1
The max response of the first is lower: -1.82% for the first, 19.4% for the second.

First: CC[C@@H](C)[C@H](NC(=O)CCc1c(C)c2cc3c4c(oc3c(C)c2oc1=O)CCCC4)C(=O)O
Second: CCN(CC)c1ccc(NC(=O)CCc2nnc3ccc(N4CCCCC4)nn23)c(C)c1
The max response of the first is higher: 9.7% for the first, -1.8% for the second.

Compared with `COc1ccc(/C=C2\SC(=S)N(CCC(=O)Nc3ccccn3)C2=O)cc1OC`, `COc1ccc(C2NC(=O)C(=O)/C2=C(\O)c2ccc(Cl)cc2)cc1OC` (centres undefined) is higher in max response: -7.17% for the first, -4.04% for the second.

First: O=C(CNC(=O)[C@@H]1Cc2ccccc2CN1)NC1CCCCC1
Second: CCCC1CCC(=NNC(=S)NCCc2ccccc2)CC1 (centres undefined)
The max response of the first is lower: 1.46% for the first, 13.6% for the second.

First: COc1ccc(/C(C)=N/Nc2cc(C(F)(F)F)ccc2Cl)c(OC)c1
Second: COC(=O)CN1C(=O)C(C)(C)Oc2ccc(C(=O)Nc3cccc(OC)c3)cc21
The max response of the first is higher: -5.52% for the first, -5.75% for the second.

Compared with `O=C(CCl)N(Cc1cccc([N+](=O)[O-])c1)c1cccc(Cl)c1`, `C/C(=N\NS(=O)(=O)c1cccc([N+](=O)[O-])c1)c1cc2ccccc2o1` is higher in max response: -0.93% for the first, 1.29% for the second.

First: CN(C)/C=C(\C=[N+](C)C)c1[nH]ncc1[N+](=O)[O-]
Second: COc1cc(C(=S)N2CCOCC2)cc(OC)c1OC(=O)c1cc([N+](=O)[O-])c(C)c([N+](=O)[O-])c1
The max response of the first is lower: -6.11% for the first, -3.02% for the second.

First: CC(=O)C(C)n1cnc2scc(-c3ccc(C)cc3)c2c1=O (centres undefined)
Second: CCC(C(=O)OC)n1cnc2c(oc3ccccc32)c1=O (centres undefined)
The max response of the first is higher: 1.16% for the first, -2.56% for the second.

First: COc1ccc(CN2CCCC(C(=O)N3CCCCC3)C2)cc1 (centres undefined)
Second: COc1ccc(CNS(=O)(=O)c2ccc(NC(=O)N3CCCCC3)cc2)cc1
The max response of the first is lower: -1.73% for the first, 2.3% for the second.

Compared with `Cc1cnc(NC(=O)CSc2c(Cl)cccc2Cl)s1`, `Cc1cnc(NC(=O)CSc2nnc(C)s2)s1` is higher in max response: 5.96% for the first, 20.1% for the second.

Going from `COc1ccc(CC(=O)NCc2nnc(SCC(=O)Nc3ncc(C)s3)n2C)cc1` to `Cc1cnc(NC(=O)CSc2nnc(-c3ccccc3)n2Cc2ccccc2)s1`, the max response falls from 3.99% to -3.18%.

Compared with `CCOC(=O)c1c(-c2ccccc2)oc2cc(Br)c(O)c(C=O)c12`, `Cc1ccc(OC(=O)c2cc3ccccc3o2)cc1` is higher in max response: 5.72% for the first, 13.6% for the second.

Going from `CCCc1ccc(OCC(O)CN2CCN(CCO)CC2)cc1` (centres undefined) to `OC(COCC1COc2ccccc2O1)CN1CCN(c2ccc(F)cc2)CC1` (centres undefined), the max response rises from -1.67% to -1.11%.

Going from `S=c1nc(C23CC4CC(CC(C4)C2)C3)nc2sccn12` to `CC(C)c1nnc(NC(=O)C2CC(=O)N(CCc3ccc(F)cc3)C2)s1` (centres undefined), the max response falls from 1.25% to -6.02%.

Going from `CCn1c(NC(=O)c2nn(C)cc2Br)nc2ccccc21` to `CC(C)(C)n1nc2c(c1NC(=O)c1cc3ccccc3o1)CSC2`, the max response rises from -2.42% to 9.15%.

Compared with `CC(C)c1ccc(C(=O)OC2CCOC2=O)cc1` (centres undefined), `COC(=O)c1cccc(N2C(=O)C3C4C=CC(CC4)C3C2=O)c1` (centres undefined) is lower in max response: 6.8% for the first, -3.45% for the second.

First: O=C1OCCN1C(=O)[C@H]1[C@H](c2ccc(F)cc2)C(c2ccccc2)=NN1c1ccc(Br)cc1
Second: Cc1ccc(C)c(NC(=O)CSc2nc3c(oc4ccccc43)c(=O)n2-c2ccccc2)c1
The max response of the first is higher: 5.32% for the first, 0.718% for the second.

Compared with `O=C1CCC(C(=O)N2CCC(O)(c3ccccc3)CC2)CN1CCc1ccccc1` (centres undefined), `CC(=O)N1CCN(c2ccccc2NC(=S)NC(=O)c2cc3ccccc3o2)CC1` is lower in max response: -0.943% for the first, -8.35% for the second.

Going from `Cc1cc(C(=O)NC2CC(C)(C)Cc3c2cnn3-c2ccccc2)n[nH]1` (centres undefined) to `CC1(C)Cc2c(cnn2-c2cccc(F)c2)C(NC(=O)c2cc[n+]([O-])cc2)C1` (centres undefined), the max response falls from 3.28% to -3.06%.

Compared with `O=C(O)c1cc(S(=O)(=O)NC2CCCc3ccccc32)ccc1O` (centres undefined), `Cc1ccc(Sc2cc(C(=O)c3ccccc3C(=O)O)ccc2[N+](=O)[O-])cc1` is lower in max response: 1.09% for the first, -4.78% for the second.

Going from `Cc1cc(-c2ccc(C)c(S(=O)(=O)NCCCN(Cc3ccccc3)C(C)C)c2)on1` to `CC(C)Cn1cnc2c1c(=O)n(CC(=O)NN)c(=O)n2Cc1ccccc1`, the max response rises from -2.55% to 0.845%.

First: Cc1ccc(C(=O)CSc2nnc(Cn3nnc4ccccc43)n2C)cc1
Second: Cc1cccc(-n2nc3c(c2NC(=O)c2cc4ccccc4o2)CS(=O)(=O)C3)c1
The max response of the first is higher: -0.925% for the first, -5.35% for the second.

Going from `CC1CC(C)CN(c2ccc(S(=O)(=O)N3CCOCC3)cc2)C1` (centres undefined) to `O=C(NCCc1ccc2c(c1)OCCO2)c1cc2ccccc2o1`, the max response rises from 7.13% to 8.84%.

Compound `O=C(O)C1=NN(c2c(F)c(F)cc(F)c2F)C(=O)CC1` has a max response of -4.21%.

In the case of `Nc1c(-c2cccc(Cl)c2)cnn1-c1cccc([N+](=O)[O-])c1`, the max response is reported as 17.2% (active).
For `CNc1[nH]ncc1[N+](=O)[O-]`, the max response was 40.2% (active).
In the case of `Cc1ccc(SCC(=O)Nc2ncc(C)s2)cc1`, the max response is reported as 25% (active).
For `Cc1cnc(NC(=O)CSc2nnc(-c3ccc(Cl)cc3Cl)n2N)s1`, the max response was 24.6% (active).
For `Cc1ccc(C)c(Cn2cnc3c(oc4ccccc43)c2=O)c1`, the max response was 20.1% (active).
For `COC(=O)c1ccc(C(=O)NC2CC(C)(C)Cc3c2cnn3-c2ccc(F)cc2)nc1` (centres undefined), the max response was 24.5% (active).
For `Cc1ccc(C(=O)CSc2ccccc2C(=O)O)cc1`, the max response was 20.8% (active).
With `C/C(=N\NC(=S)Nc1ccc(C)cc1)c1cc2ccccc2o1` the max response was 20.6% (active).
With `Cc1ccc(NC(=O)c2cc3ccccc3o2)cc1` the max response was 43.9% (active).
For `O=C(Nc1ccncc1)c1cc2ccccc2o1`, the max response was 22.3% (active).
